Laboratory results taken from PubChem BioAssay AID1565 (Sanford-Burnham Center for Chemical Genomics, 2009).
Among all 290,000 compounds or so, about 3,200 (1.1%) were called active. The full list was thinned out, with actives kept by preference. Unmarked numbers belong to inactive results. No stated cut-off is given here; in the data, active means inhibition above about 60%; inactive means the rest.

biological target: Phosphoethanolamine/phosphocholine phosphatase (Homo sapiens) (UniProt Q8TCT1); assay: PubChem AID 1565; details: recombinant PHOSPHO1, absorbance phosphatase assay; at 13.3 µM; stronger effect = higher value
Sequence (Q8TCT1 whole entry, looked up): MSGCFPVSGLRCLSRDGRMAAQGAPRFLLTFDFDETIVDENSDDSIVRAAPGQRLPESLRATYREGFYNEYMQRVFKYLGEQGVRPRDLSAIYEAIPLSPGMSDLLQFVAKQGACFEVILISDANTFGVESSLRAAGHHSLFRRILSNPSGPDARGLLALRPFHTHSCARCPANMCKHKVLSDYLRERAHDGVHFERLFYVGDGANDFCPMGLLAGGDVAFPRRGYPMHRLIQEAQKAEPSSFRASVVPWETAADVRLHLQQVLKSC

SMILES	inhibition
OC(CNCCc1ccc(Cl)cc1Cl)COc1ccccc1 (centres undefined)	46.3%
COc1ccc(CNC(=O)C(NS(=O)(=O)c2cccc3nsnc23)C(C)C)cc1 (centres undefined)	59.8%
CCOc1ccc(-c2n[nH]c(=S)n2/N=C/c2cc3c(cc2[N+](=O)[O-])OCO3)cc1	57.5%
CC(=O)NCC(=O)N1CCC(n2nccc2NC(=O)CCCc2ccccc2)CC1	65.8% (active)
C/C(=N\Nc1cccc(C(=O)O)c1)c1ccc2c(c1)Nc1ccccc1S2	81.3% (active)
COCC1CCN(C(=O)c2ccc3oc(Cc4ccccc4)nc3c2)C1 (centres undefined)	27.6%
CCC(C)Sc1nnc(-c2c[nH]c3ccccc23)n1CCOC (centres undefined)	61.5% (active)
Cc1c(CCC(=O)O)c(=O)oc2cc(OCc3ccc(Br)cc3)ccc12	4.7%
O=C(NC(c1ccccc1)c1ccccc1)N1CCN(CCO)CC1	-22.1%
CCOC(=O)c1c(C)n(C)c2ccc(OC)c(NS(=O)(=O)CC)c12	-2.4%
Cc1onc(C(=O)NN)c1C(=O)N1CCN(C(c2ccccc2)c2ccccc2)CC1	-25.8%
CCc1cc(-c2n[nH]c(=S)n2CC(C)C)cs1	-17%
COc1cc(/C=C2\SC(=S)N(Nc3ncc(C(F)(F)F)cc3Cl)C2=O)cc(OC)c1OC	71.2% (active)
Cn1c(=O)c2c(nc(NCCNC(=O)c3ccco3)n2Cc2ccccc2F)n(C)c1=O	26.1%
O=C(COc1ccc(Cl)cc1Cl)NCCCNC(=O)c1cnccn1	44.9%
CCn1c(SCC(=O)NCc2ccco2)nnc1-c1ccc(N)cc1	42.7%
CCCCn1c(SCc2ncc(-c3ccccc3)o2)nc2cc(S(N)(=O)=O)ccc21	75.4% (active)
O=C(C[C@H]1C(=O)N(c2ccc(F)c(F)c2)C[C@@H]1Cc1ccccc1)Nc1ccccc1	-7.3%
COc1ccc(OC)c(NC(=O)CN(C)CCOc2ccc(Br)cc2)c1	-11.8%
Clc1cc(NC2CCCCC2)ncn1	-10.9%
O=C(N/N=C/c1ccc(Cl)c(Cl)c1)c1ccc2nc[nH]c2c1	29.8%
CC1Sc2ccc(S(=O)(=O)CCC(=O)NCc3ccccc3Cl)cc2NC1=O (centres undefined)	-22.3%
Cc1ccc(-n2nc3c(=O)n(C(C)C(=O)NCc4ccc5c(c4)OCO5)nc(C)c3c2C)cc1 (centres undefined)	18.3%
O=C(CSc1nnc(-c2ccco2)n1CC1CCCO1)c1ccccc1 (centres undefined)	69.4% (active)

SMILES	inhibition
Cc1c(Cl)cccc1NC(=O)CCC(=O)N/N=C/c1ccco1	32.7%
Cn1c(=O)oc2cc(S(=O)(=O)NCCC(=O)NCc3ccccc3Cl)ccc21	75.4% (active)
CCc1ccc(N(CC(=O)NCc2cccnc2)S(=O)(=O)c2ccccc2)cc1	4.5%
COc1ccc(CC(=O)N[C@@H](CCSC)c2nc3ccccc3[nH]2)cc1	12.4%
COc1cc2[nH]c(=S)n(Cc3ccc(F)cc3)c(=O)c2cc1OC	-42.1%
S=c1[nH]nc(CSCc2ccc(Cl)cc2Cl)n1-c1ccccc1	34.7%
O=C(O)CSCC(=O)Nc1ccc(C(F)(F)F)cc1	46.4%
N#Cc1ccc(S(=O)(=O)NCC(=O)OCC(=O)NCCc2ccccc2)cc1	28.7%
COc1ccc(C)cc1-n1nnnc1SCC(=O)c1cc(C)n(Cc2ccco2)c1C	90.1% (active)
Cc1ccc(NC(=O)N2CCC(O)(c3cccnc3)CC2)cc1	1%
CCc1ccc(NC(=O)CCNS(=O)(=O)c2cccs2)cc1	35.1%
Cc1ccc(NC(=O)C2CCCN2C(=O)OCc2ccccc2)cc1C (centres undefined)	22.6%
CC(C)C[C@@H](N)c1nnc(SCC(=O)c2ccc(Cl)cc2)o1	81.6% (active)
COc1ccc(CCNC(=O)C(=O)NCC2OCCN2S(=O)(=O)c2cccs2)cc1OC (centres undefined)	4.5%
COc1ccc(N2C(=O)CC(Sc3n[nH]c(-c4ccc(C)cc4)n3)C2=O)cc1 (centres undefined)	10.2%
Cc1c(Cc2ccccc2)c(=O)oc2cc(OCC(N)=O)ccc12	61.5% (active)
O=C(CSCc1cccs1)N1CCCC1	31%
COc1ccc(CCNC(=O)CN(C)S(=O)(=O)c2ccc3nc(C)sc3c2)cc1OC	3.8%
Cc1ccc(N2CCN(c3ccc([N+](=O)[O-])cn3)CC2)c(C)c1	19.7%
O=C(OCCN1C(=O)c2ccccc2C1=O)Oc1ccccc1	22.3%
COc1ccc(Cl)cc1NC(=O)CN(C)C(=O)CCCc1c[nH]c2ccccc12	9.8%
O=C(c1cccc(F)c1)N1CCC(O)(c2cccnc2)CC1	36.6%
COc1ccccc1N1CC(C(=O)Nc2nnc(SCC(=O)NC(C)C)s2)CC1=O (centres undefined)	-84.3%
O=C(CSc1nnnn1C1CCCC1)N1CCCCC1	30.7%

SMILES	inhibition
Cc1cccc(-n2nc3c(c2NC(=O)c2cc4ccccc4o2)CS(=O)(=O)C3)c1	12.5%
Cc1cc(-c2n[nH]c(=S)n2/N=C/c2ccco2)n[nH]1	-60%
COc1cc(C(=O)NCc2nnc(SCC(=O)c3ccc(Cl)cc3)o2)cc(OC)c1OC	43.5%
Cc1nc(SCC(=O)N2CCc3ccccc3C2)c2c(C)c(C)sc2n1	9.7%
COc1ccc2[nH]c(=O)c(-c3noc(-c4ccc(F)cc4)n3)cc2c1	80.2% (active)
CC1(C)Cc2ccccc2/C(=C/C(=O)c2ccccc2)N1	24.1%
NC(=O)COc1ccc2c3c(c(=O)oc2c1)CCCCC3	18%
O=C(Cn1c(NCCO)nc2ccccc21)c1ccc(Cl)cc1Cl	23.3%
CC(Oc1ccc2ccccc2c1)C(=O)NNC(=S)NC(=O)c1ccco1 (centres undefined)	96.9% (active)
COc1ccc(-c2nnc(SCc3cccnc3)o2)cc1	-4.4%
CSCCC(NC(=O)c1cc([N+](=O)[O-])cc([N+](=O)[O-])c1)c1nc2ccccc2[nH]1 (centres undefined)	-8.6%
O=C1CC(Sc2ncn[nH]2)C(=O)N1c1ccccc1 (centres undefined)	97.9% (active)
CCOC(=O)N1CCN(CC(=O)Nc2ccc(F)cc2)CC1	60.1% (active)
Cc1cc(C)cc(NC(=O)NCc2ccccn2)c1	19%
CCn1c(COc2c(C)cccc2C)nnc1SCc1nc2ccccc2c(=O)[nH]1	29.2%
COc1ccccc1OCCNC(=O)CCNC(=O)c1ccccc1Cl	23.8%
CCCCSc1nc2ccccc2[nH]1	11.7%
C=CCn1c(CNC(=O)c2ccco2)nnc1SCC(=O)c1ccc(OC)cc1	32.2%
Cc1ccc(CN2CCC(n3nccc3NC(=O)CCCc3ccccc3)CC2)o1	2.6%
Cn1c(SCC(=O)N2CCCC2)nnc1-c1ccc2c(c1)OCO2	35%
CCOC(=O)c1c(-n2cnnn2)sc(C)c1C	98.7% (active)
CN1CCN(/N=C/c2ccc(-c3ccc([N+](=O)[O-])cc3)o2)CC1	17.9%
CSCCC(NC(=O)c1ccco1)C(=O)OCC(=O)Nc1ncc(Cl)c(C)c1Cl (centres undefined)	63.8% (active)
COc1ccc(-n2nc(C(=O)NCC(=O)N3CCCCCC3)c3ccccc3c2=O)cc1Cl	36%

SMILES	inhibition
CN(C(=O)CC1C(=O)NCCN1Cc1ccc2ccccc2c1)C1CCOCC1 (centres undefined)	9%
Cn1c(=O)n(C)c2cc(NS(=O)(=O)c3ccc(F)cc3)ccc21	38.9%
COc1ccc(N(Cc2cc3cc(OC)ccc3[nH]c2=O)S(C)(=O)=O)cc1	-2.4%
CC(=O)c1ccc(N2CCN(C(=O)CCNC(=O)Cn3ccc4ccccc4c3=O)CC2)cc1	39.1%
Cc1ccc(-n2c(Cc3cccs3)nnc2SCC(=O)OC(C)C)cc1	4.6%
O=C(NCc1cccnc1)C12CC3CC(CC(C3)C1)C2	32.6%
O=C(Nc1ccc2ccccc2c1)/C(=C/c1cccc(Br)c1)NC(=O)c1ccco1	-2.2%
O=S1(=O)CCOC[C@H](CC2CCCCC2)N1Cc1ccc(F)cc1	4%
COc1ccc(OC)c(C(=O)NC(CC(N)=O)c2ccc(N3CCC(N4CCCCC4)CC3)c([N+](=O)[O-])c2)c1 (centres undefined)	-18.6%
CCOc1ccc(NC(=O)C(C)N2C(=O)c3ccccc3C2=O)cc1 (centres undefined)	24.3%
O=C(CCN1C(=O)C2C3CCC(C3)C2C1=O)Nc1ccc(Cl)cc1Cl (centres undefined)	26.6%
Cn1c(SCC(=O)c2cccs2)nnc1-c1ccco1	64.6% (active)
Oc1c(C(c2ccco2)N2CCC3(CC2)OCCO3)sc2ncnn12 (centres undefined)	95.9% (active)
COc1ccc2c(c1)c1nc3n(c(=O)c1n2CC(=O)Nc1ccccc1)CCS3	-27.3%
N#C/C=C/N1CCN(Cc2ccc3c(c2)OCO3)CC1	15.6%
Cc1c(C(=O)NCC(c2ccco2)N2CCCC2)oc2ccc(Cl)cc12 (centres undefined)	7%
Cc1ccc2c(CSc3nncs3)cc(=O)oc2c1	76.1% (active)
CCOc1ccccc1N1CCN(C(=O)c2ccc3[nH]c(C)c(C)c3c2)CC1	18.1%
CCCNC(=O)CCn1nc(-c2ccccc2)c2ccccc2c1=O	19.9%
Cc1ccc(NC(=S)N/N=C2/CCCc3c(C)cc(C)cc32)cc1	85.8% (active)
CCC(NC(=O)c1cc(COc2ccc(F)c(F)c2)on1)c1ccncc1 (centres undefined)	21.8%
CC(=O)Nc1ccc(NC(=O)c2sc3nc4c(c(-c5ccc(C)cc5)c3c2N)CCC4)cc1	14.1%
